We go through 17 compounds from PubChem BioAssay (EPA / NIEHS).

As a reminder, the AC50 is the concentration at which the activity in the assay is half-maximal.

Records with an inconclusive call do not appear. The source holds several records for some structures; these can differ, active in one and inactive in another. The source made the active and inactive calls. The calls were made as follows: active = hit-call score of the fitted dose curve at least 0.9, where 1 is the maximum; inconclusive = response in the unintended direction; inactive = score below 0.9.

Assay [1] addresses human Matrix Metalloproteinase-9 (MMP9), MMP9 (gene 4318) (UniProt P14780). The assay can be described thus: NVS_ENZ_hMMP9: NovaScreen (NVS) Enzymatic Assay for human Matrix Metalloproteinase-9 (MMP9) (AID 2283190).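 Also: cell-free recombinant MMP9 protease activity read by fluorescent substrate signal; active means inhibition seen as loss of fluorescence signal versus DMSO.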 In outline:
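Cell-free recombinant MMP9 enzyme activity measured by fluorescence intensity 1 h after dosing. Primary screen in duplicate at 25 uM, actives followed in concentration series; loss of signal relative to DMSO.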

For assay [2], the target named is human Phosphodiesterase 4A1 (PDE4A1), PDE4A (gene 5141) (UniProt P27815). As to the kind of experiment: NVS_ENZ_hPDE4A1: NovaScreen (NVS) Enzymatic Assay for human Phosphodiesterase 4A1 (PDE4A1) (AID 2283191). In outline: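 Fluorescent substrate turnover by recombinant PDE4A1 read after 1 h by mobility-shift separation. Primary duplicate screen at 25 uM; hits retested in concentration series with a 50 uM maximum, relative to DMSO.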

Assay [3] deals with Serine/threonine-protein phosphatase PP1-alpha catalytic subunit (Homo sapiens) (UniProt P62136). The assay can be described thus: NVS_ENZ_hPPP1CA: NovaScreen (NVS) Enzymatic Assay for human Protein Phosphatase 1 Aatalytic subunit Alpha (PPP1CA) (AID 2283200). The method in brief:
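Chemicals were first screened in duplicate at 25 uM, and those passing threshold (e.g. 30% inhibition) were run as concentration series to 50 uM. Cell-free recombinant protein, 1.33 h read, fluorescent substrate/product mobility-shift detection, normalised to DMSO.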

For assay [4], the target named is human Protein Tyrosine Phosphatase Receptor Type F (PTPRF), PTPRF (gene 5792) (UniProt P10586). The assay can be described thus: NVS_ENZ_hPTPRF: NovaScreen (NVS) Enzymatic Assay for human Protein Tyrosine Phosphatase Receptor Type F (PTPRF) (AID 2283213). The method in brief:
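Cell-free fluorescence enzyme assay with recombinant protein and substrate; product separated by electrophoretic mobility shift. Read 1 h after dosing, single 25 uM duplicate screen, then concentration-response up to 50 uM; loss of signal vs DMSO.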

In assay [5] the target is human Phosphodiesterase 5 (PDE5), PDE5A (gene 8654) (UniProt O76074). The assay can be described thus: NVS_ENZ_hPDE5: NovaScreen (NVS) Enzymatic Assay for human Phosphodiesterase 5 (PDE5) (AID 2283194). In outline: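 Screening began in duplicate at 25 uM, with actives taken into concentration-response. Enzyme activity of recombinant PDE5 toward its substrate was measured at 1 h by fluorescence mobility-shift detection, relative to DMSO controls.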

The target of assay [6] is human Protein Tyrosine Phosphatase Non-receptor Type 1 (PTPN1), PTPN1 (gene 5770) (UniProt P18031). The assay can be described thus: NVS_ENZ_hPTPN1: NovaScreen (NVS) Enzymatic Assay for human Protein Tyrosine Phosphatase Non-receptor Type 1 (PTPN1) (AID 2283201). In outline:
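Chemicals were first tested in duplicate at 25 uM, and those passing threshold went on to singleton concentration series topping at 50 uM. Recombinant enzyme, specific substrate, product separated by mobility shift, fluorescence read at 1.33 h; activity loss relative to DMSO.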

Assay [7] concerns the target Tyrosine-protein phosphatase non-receptor type 11 (Homo sapiens) (UniProt Q06124). As to the kind of experiment: NVS_ENZ_hPTPN11: NovaScreen (NVS) Enzymatic Assay for human Protein Tyrosine Phosphatase Non-receptor Type 11 (PTPN11) (AID 2283202). In outline:
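Compounds first tested in duplicate at 25 uM; those reaching ~30% inhibition rerun in singleton concentration-response, top 50 uM. Phosphatase activity measured after 0.5 h by fluorescence with mobility-shift separation, relative to DMSO.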

Assay [8] concerns the target Tyrosine-protein phosphatase non-receptor type 13 (Homo sapiens) (UniProt Q12923). The assay can be described thus: NVS_ENZ_hPTPN13: NovaScreen (NVS) Enzymatic Assay for human Protein Tyrosine Phosphatase Non-receptor Type 13 (PTPN13) (AID 2283205). In outline: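 Screened first at a single 25 uM in duplicate; compounds passing the threshold (e.g. 30% inhibition) were rerun in concentration series, top 50 uM. Recombinant enzyme, fluorescent substrate, mobility-shift separation, 0.5 h read. Data fitted as inhibition relative to DMSO.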

The target of assay [9] is Tyrosine-protein phosphatase non-receptor type 14 (Homo sapiens) (UniProt Q15678). The assay can be described thus: NVS_ENZ_hPTPN14: NovaScreen (NVS) Enzymatic Assay for human Protein Tyrosine Phosphatase Non-receptor Type 14 (PTPN14) (AID 2283206). In outline:
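Fluorescent substrate turnover by recombinant human PTPN14 was measured 0.5 h after compound addition, with substrate and product separated by mobility shift. Single-point screening at 25 uM, then concentration-response up to 50 uM for chemicals meeting threshold (e.g., 30% inhibition).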

The target in assay [10] is human Protein Tyrosine Phosphatase Non-receptor Type 9 (PTPN9), PTPN9 (gene 5780) (UniProt P43378). As to the kind of experiment: NVS_ENZ_hPTPN9: NovaScreen (NVS) Enzymatic Assay for human Protein Tyrosine Phosphatase Non-receptor Type 9 (PTPN9) (AID 2283209). The method in brief: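 Sf9-expressed enzyme in a cell-free assay, fluorescence read 1.33 h after dosing with mobility-shift separation of substrate and product. Tested at 25 uM in duplicate, then up to 50 uM; signal loss versus DMSO.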
Chain of human Protein Tyrosine Phosphatase Non-receptor Type 9 (PTPN9), PTPN9 (gene 5780) (P43378 whole entry, looked up): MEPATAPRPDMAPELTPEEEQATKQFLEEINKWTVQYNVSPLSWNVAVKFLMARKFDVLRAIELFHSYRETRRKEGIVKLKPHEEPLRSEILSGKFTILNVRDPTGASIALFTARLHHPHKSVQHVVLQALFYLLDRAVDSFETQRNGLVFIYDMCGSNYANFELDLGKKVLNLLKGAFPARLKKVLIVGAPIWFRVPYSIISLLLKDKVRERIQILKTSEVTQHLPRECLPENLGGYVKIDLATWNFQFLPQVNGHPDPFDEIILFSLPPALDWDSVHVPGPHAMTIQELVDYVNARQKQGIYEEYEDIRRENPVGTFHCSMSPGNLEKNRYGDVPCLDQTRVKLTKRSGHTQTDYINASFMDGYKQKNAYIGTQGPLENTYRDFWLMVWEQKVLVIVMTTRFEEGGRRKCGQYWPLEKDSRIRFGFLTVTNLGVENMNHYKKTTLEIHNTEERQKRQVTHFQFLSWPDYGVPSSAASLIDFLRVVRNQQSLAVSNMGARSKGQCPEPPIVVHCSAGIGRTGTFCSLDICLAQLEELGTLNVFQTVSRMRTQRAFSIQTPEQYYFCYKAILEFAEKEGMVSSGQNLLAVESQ

The target of assay [11] is human Rho Associated Coiled-coil Containing Protein Kinase 1 (ROCK1), ROCK1 (gene 6093) (UniProt Q13464). The assay can be described thus: NVS_ENZ_hROCK1: NovaScreen (NVS) Enzymatic Assay for human Rho Associated Coiled-coil Containing Protein Kinase 1 (ROCK1) (AID 2283214). The method in brief: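 Compounds first run in duplicate at 25 uM against recombinant human ROCK1, then followed in concentration series. Kinase activity was read 1 h post-dosing by fluorescence with mobility-shift separation, as signal loss relative to DMSO.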

The target in assay [12] is human Protein Tyrosine Phosphatase Receptor Type M (PTPRM), PTPRM (gene 5797) (UniProt P28827). As to the kind of experiment: NVS_ENZ_hPTPRM: NovaScreen (NVS) Enzymatic Assay for human Protein Tyrosine Phosphatase Receptor Type M (PTPRM) (AID 2283215). In outline:
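Read-out is fluorescence after electrophoretic separation of substrate and product, taken 1.33 h post-dosing with recombinant enzyme. Compounds screened at 25 uM in duplicate, then concentration series for actives; activity as signal loss relative to DMSO.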

Assay [13] deals with cAMP-dependent protein kinase catalytic subunit alpha (Homo sapiens) (UniProt P17612). As to the kind of experiment: NVS_ENZ_hPKA: NovaScreen (NVS) Enzymatic Assay for human Protein Kinase A (PKA) (AID 2283192). In outline: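 Cell-free kinase activity read by fluorescence after mobility-shift separation of substrate and product, 1 h post-dosing. Single-concentration duplicate screen (25 uM) preceded singleton concentration series (top 50 uM); loss of signal versus DMSO.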

For assay [14], the target named is human Protein Tyrosine Phosphatase Receptor Type B (PTPRB), PTPRB (gene 5787) (UniProt P23467). As to the kind of experiment: NVS_ENZ_hPTPRB: NovaScreen (NVS) Enzymatic Assay for human Protein Tyrosine Phosphatase Receptor Type B (PTPRB) (AID 2283211). In outline:
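Recombinant human PTPRB with a fluorescent substrate, product separated by electrophoretic mobility shift; read 1 h after dosing. Primary screen in duplicate at 25 uM; actives then retested in concentration series; loss of signal versus DMSO.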

Assay [15] deals with human Phosphoinositide 3-kinase alpha (PI3Ka), PIK3CA (gene 5290) (UniProt P42336). The assay can be described thus: NVS_ENZ_hPI3Ka: NovaScreen (NVS) Enzymatic Assay for human Phosphoinositide 3-kinase alpha (PI3Ka) (AID 2283196). In outline:
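Recombinant human PI3Kα with fluorescent substrate, 1 h, product separated by electrophoretic mobility shift; 25 uM duplicate screen, hits (e.g., 30% inhibition) retested singly up to 50 uM; loss of signal vs DMSO.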

Assay [16] addresses human Protein Phosphatase, Mg2+/Mn2+ Dependent 1A (PPM1A), PPM1A (gene 5494) (UniProt P35813). As to the kind of experiment: NVS_ENZ_hPPM1A: NovaScreen (NVS) Enzymatic Assay for human Protein Phosphatase, Mg2+/Mn2+ Dependent 1A (PPM1A) (AID 2283198). The method in brief:
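Primary screen in duplicate at 25 uM, with actives then titrated to a maximum of 50 uM. Recombinant PPM1A dephosphorylation of fluorescent substrate measured at 1 h, with substrate and product separated by mobility shift; inhibition fitted against DMSO.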

In assay [17] the target is human Phosphodiesterase 10 (PDE10), PDE10A (gene 10846) (UniProt Q9Y233). As to the kind of experiment: NVS_ENZ_hPDE10: NovaScreen (NVS) Enzymatic Assay for human Phosphodiesterase 10 (PDE10) (AID 2283195). The method in brief: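 Fluorescence readout after mobility-shift separation of substrate and product, 1 h reaction with recombinant human enzyme. Single-concentration duplicates at 25 uM, then concentration-response up to 50 uM for chemicals reaching threshold; DMSO baseline.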
Chain of human Phosphodiesterase 10 (PDE10), PDE10A (gene 10846) (Q9Y233 whole entry, looked up): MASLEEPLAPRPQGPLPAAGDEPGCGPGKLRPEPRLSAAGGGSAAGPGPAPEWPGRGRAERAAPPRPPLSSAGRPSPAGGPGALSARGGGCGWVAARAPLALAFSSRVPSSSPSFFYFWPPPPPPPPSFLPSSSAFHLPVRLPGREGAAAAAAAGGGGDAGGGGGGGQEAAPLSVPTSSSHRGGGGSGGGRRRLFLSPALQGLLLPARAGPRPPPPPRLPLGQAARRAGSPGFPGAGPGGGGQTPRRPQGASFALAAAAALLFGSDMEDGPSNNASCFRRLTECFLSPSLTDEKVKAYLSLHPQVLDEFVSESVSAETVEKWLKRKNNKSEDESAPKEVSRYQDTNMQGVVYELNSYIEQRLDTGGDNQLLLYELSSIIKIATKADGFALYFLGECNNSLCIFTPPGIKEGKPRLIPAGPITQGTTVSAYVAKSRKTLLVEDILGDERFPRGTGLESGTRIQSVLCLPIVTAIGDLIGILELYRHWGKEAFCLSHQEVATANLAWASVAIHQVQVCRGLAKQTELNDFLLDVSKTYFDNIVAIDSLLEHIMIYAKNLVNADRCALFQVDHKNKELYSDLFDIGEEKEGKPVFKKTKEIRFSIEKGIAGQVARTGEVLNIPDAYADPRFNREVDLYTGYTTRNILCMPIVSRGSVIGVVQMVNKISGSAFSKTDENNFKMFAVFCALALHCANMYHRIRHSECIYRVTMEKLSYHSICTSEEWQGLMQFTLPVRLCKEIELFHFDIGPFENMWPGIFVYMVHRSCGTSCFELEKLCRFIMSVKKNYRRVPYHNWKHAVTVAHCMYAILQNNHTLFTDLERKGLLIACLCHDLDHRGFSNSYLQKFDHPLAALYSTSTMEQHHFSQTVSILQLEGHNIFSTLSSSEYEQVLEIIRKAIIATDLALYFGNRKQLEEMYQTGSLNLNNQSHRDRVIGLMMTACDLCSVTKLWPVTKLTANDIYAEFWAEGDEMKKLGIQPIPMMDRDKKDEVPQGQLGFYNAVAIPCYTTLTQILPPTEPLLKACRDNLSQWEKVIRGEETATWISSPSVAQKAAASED

In assay [18] the target is human Protein Tyrosine Phosphatase Non-receptor Type 4 (PTPN4), PTPN4 (gene 5775) (UniProt P29074). The assay can be described thus: NVS_ENZ_hPTPN4: NovaScreen (NVS) Enzymatic Assay for human Protein Tyrosine Phosphatase Non-receptor Type 4 (PTPN4) (AID 2283208). The method in brief:
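Screened in duplicate at 25 uM, with hits then titrated to a top concentration of 50 uM. Recombinant Sf9-derived PTPN4 turnover was read by fluorescence with electrophoretic separation, 1.33 h after compound addition. DMSO served as baseline.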

For assay [19], the target named is Tyrosine-protein phosphatase non-receptor type 12 (Homo sapiens) (UniProt Q05209). As to the kind of experiment: NVS_ENZ_hPTPN12: NovaScreen (NVS) Enzymatic Assay for human Protein Tyrosine Phosphatase Non-receptor Type 12 (PTPN12) (AID 2283204). In outline:
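Single-concentration duplicates (25 uM) preceded singleton concentration-response up to 50 uM for chemicals passing threshold. Cell-free recombinant PTPN12 activity was read 1.33 h after dosing via fluorescence after mobility-shift separation; loss of signal versus DMSO.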

Chain of Tyrosine-protein phosphatase non-receptor type 11 (Homo sapiens) (Q06124 whole entry, looked up): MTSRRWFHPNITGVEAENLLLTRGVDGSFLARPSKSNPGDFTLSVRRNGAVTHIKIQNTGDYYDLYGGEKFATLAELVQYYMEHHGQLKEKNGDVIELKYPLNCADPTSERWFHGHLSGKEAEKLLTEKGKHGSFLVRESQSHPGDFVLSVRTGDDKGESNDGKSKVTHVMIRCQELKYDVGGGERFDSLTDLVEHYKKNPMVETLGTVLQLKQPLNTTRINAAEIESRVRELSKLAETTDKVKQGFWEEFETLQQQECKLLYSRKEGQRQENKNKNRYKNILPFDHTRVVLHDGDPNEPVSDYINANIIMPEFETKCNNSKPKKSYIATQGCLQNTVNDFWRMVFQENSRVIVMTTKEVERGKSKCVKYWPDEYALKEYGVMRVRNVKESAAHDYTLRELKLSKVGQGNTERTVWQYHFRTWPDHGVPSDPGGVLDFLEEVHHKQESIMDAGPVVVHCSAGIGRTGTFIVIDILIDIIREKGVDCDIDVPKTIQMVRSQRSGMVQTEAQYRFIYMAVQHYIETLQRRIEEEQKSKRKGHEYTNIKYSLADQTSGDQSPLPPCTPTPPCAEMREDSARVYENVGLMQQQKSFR
Chain of human Protein Tyrosine Phosphatase Receptor Type F (PTPRF), PTPRF (gene 5792) (P10586 whole entry, looked up): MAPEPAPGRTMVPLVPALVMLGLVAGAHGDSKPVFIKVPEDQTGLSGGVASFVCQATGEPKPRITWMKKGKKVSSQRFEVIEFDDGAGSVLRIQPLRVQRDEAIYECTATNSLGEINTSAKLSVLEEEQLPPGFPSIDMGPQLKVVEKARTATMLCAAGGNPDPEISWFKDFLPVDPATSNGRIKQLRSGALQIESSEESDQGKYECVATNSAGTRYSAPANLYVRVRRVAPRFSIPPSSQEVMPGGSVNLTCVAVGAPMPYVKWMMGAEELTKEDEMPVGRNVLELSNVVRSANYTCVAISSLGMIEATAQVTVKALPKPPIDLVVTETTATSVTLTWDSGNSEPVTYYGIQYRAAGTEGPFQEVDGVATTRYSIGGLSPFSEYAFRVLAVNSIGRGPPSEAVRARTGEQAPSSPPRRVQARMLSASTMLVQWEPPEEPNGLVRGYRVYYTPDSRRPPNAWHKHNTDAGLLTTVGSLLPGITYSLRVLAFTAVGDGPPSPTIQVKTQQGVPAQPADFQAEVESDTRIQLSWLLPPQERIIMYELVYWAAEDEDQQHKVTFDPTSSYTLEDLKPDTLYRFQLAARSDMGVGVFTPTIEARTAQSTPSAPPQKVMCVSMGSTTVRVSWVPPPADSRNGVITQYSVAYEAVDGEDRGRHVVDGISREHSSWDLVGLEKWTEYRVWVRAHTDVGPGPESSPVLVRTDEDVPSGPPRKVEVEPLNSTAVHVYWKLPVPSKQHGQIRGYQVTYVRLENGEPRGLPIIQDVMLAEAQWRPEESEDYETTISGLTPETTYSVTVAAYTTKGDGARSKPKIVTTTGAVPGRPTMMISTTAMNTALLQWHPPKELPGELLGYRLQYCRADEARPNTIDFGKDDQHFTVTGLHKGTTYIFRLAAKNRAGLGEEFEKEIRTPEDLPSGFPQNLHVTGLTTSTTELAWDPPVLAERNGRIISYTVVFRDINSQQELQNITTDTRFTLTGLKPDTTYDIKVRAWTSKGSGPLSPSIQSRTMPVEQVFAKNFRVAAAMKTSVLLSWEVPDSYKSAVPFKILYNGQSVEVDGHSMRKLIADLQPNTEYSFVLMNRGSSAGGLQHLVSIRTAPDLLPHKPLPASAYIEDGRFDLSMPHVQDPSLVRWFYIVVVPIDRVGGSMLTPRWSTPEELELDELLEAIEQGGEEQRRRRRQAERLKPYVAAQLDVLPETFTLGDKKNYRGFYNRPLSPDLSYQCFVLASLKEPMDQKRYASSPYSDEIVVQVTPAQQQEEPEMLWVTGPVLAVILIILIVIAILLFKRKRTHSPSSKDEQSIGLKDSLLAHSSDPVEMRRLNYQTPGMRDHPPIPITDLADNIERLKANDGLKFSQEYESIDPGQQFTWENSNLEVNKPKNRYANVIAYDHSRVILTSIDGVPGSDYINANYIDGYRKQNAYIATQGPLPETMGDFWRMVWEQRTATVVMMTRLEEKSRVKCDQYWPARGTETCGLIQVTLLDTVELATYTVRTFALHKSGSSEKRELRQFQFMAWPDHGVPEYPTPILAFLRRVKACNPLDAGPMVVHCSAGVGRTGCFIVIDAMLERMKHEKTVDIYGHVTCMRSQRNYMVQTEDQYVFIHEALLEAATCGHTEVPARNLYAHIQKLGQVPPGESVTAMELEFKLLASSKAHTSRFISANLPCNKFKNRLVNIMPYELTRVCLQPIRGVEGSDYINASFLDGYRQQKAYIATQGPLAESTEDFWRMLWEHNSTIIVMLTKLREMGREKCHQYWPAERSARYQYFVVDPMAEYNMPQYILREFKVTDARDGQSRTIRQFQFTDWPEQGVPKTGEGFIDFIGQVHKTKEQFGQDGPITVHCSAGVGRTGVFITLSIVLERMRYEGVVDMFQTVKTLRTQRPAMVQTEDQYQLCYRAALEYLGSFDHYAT
Chain of human Protein Tyrosine Phosphatase Non-receptor Type 4 (PTPN4), PTPN4 (gene 5775) (P29074 whole entry, looked up): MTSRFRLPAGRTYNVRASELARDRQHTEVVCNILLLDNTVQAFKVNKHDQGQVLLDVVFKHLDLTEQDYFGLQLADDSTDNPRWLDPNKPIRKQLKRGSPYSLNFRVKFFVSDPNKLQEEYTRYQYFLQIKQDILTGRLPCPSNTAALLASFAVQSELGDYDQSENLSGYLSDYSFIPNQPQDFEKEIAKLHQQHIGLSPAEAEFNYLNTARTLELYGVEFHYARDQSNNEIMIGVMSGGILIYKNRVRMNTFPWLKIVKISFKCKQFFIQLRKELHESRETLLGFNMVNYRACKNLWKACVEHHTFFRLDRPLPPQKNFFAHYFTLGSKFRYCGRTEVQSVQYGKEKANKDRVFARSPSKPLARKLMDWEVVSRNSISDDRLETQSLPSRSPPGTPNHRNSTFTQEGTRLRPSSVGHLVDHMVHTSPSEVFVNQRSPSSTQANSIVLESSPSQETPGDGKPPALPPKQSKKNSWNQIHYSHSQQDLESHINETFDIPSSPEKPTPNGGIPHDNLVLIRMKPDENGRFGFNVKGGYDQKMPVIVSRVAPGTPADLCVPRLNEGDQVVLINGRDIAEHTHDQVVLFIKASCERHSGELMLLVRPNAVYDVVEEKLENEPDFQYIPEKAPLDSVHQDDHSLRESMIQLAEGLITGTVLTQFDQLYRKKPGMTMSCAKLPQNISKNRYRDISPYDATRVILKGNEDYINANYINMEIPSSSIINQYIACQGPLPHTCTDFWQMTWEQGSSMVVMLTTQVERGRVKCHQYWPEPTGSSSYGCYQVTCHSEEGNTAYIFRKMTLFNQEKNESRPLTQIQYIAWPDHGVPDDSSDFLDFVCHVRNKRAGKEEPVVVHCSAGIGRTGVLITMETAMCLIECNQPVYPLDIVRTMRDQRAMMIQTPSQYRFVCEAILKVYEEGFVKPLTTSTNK

For `C=CCOC(Cn1ccnc1)c1ccc(Cl)cc1Cl` (stereo not given), in assay [1], the AC50 is 18.6 µM (active). Moreover, the outcome in assay [2] was inactive.

For the compound `CN(C)C(=O)Nc1ccc(Cl)c(Cl)c1`, the call in assay [3] and in assay [4] was inactive.

On to `CC(C)CCCCCCc1ccc(O)cc1`, for which the result in [2], in [5], in [3], in assay [6], in [7] and in assay [8] was inactive. The call in assay [9], in assay [10], in [4], in assay [11] and in assay [12] was inactive.

On to `COC(=O)c1ccccc1S(=O)(=O)NC(=O)Nc1nc(OC(F)F)cc(OC(F)F)n1`, for which the result in assay [13] and in [14] was inactive.

For `Oc1ccc(C(c2ccc(O)cc2)C(Cl)(Cl)Cl)cc1`, the call in [1] and in [7] was inactive. In addition, the half-maximal activity concentration (AC50) in assay [15] is 29.1 µM (active); in [12], 46.5 µM (active).

For the compound `CCCOC(=O)NCCCN(C)C`, the result in [4] was inactive.

For the compound `CCOC(=O)c1ccc(O)cc1`, the compound was classed as inactive in assay [5] and in assay [16].

Consider `CCC(C)OC(=O)N1CCCCC1CCO` (stereo not given), for which the result in assay [17], in assay [18] and in assay [10] was inactive.

On to `CC(C)(c1ccc(O)cc1)c1ccc(O)cc1`, for which the AC50 in [15] is 25.4 µM (active). In addition, the compound was called inactive in assay [15], in [16], in [14] and in assay [11].

`c1ccc(Nc2ccccc2)cc1`: the result in assay [3] and in [18] was inactive.

Consider `CSC(=O)c1cccc2nnsc12`, for which the call in [2], in assay [5], in assay [18] and in assay [11] was inactive.

On to `c1ccc2[nH]c(-c3cscn3)nc2c1`, for which, in assay [5], the half-maximal activity concentration (AC50) was 11.6 µM (active).

As for `COC(=O)c1c(Cl)nn(C)c1S(=O)(=O)NC(=O)Nc1nc(OC)cc(OC)n1`, the result in assay [5] was inactive.

Consider `OB(O)O`, for which, in [3], the compound was classed as inactive.

As for `O=C(O)C1(C(=O)Nc2ccc(Cl)cc2Cl)CC1`, the concentration at half-maximal activity (AC50) in assay [2] is 24.2 µM (active); in [5], 13 µM (active); in assay [17], 34.9 µM (active); in assay [3], 19.7 µM (active); in assay [6] it was 3.82 µM (active); in [7], 6.94 µM (active). Moreover, the AC50 in [19] was 25 µM (active); in assay [8], 3.91 µM (active); in assay [18] it was 3.23 µM (active); in assay [10] it was 4.28 µM (active); in assay [12], 12.4 µM (active). Besides, in assay [4], the compound was classed as inactive.

Regarding `CC(=O)S[C@@H]1CC2=CC(=O)CC[C@]2(C)[C@H]2CC[C@@]3(C)[C@@H](CC[C@@]34CCC(=O)O4)[C@H]12`, the AC50 in [17] is 14.4 µM (active).

Regarding `CCSC(=O)N(CC(C)C)CC(C)C`, the compound was classed as inactive in [15].
